From PubChem BioAssay
The list is not random: actives were taken first. Their share in the collection is about 3.8%.
HepG2 tox-1: kills HepG2 cells in TGF-b inhibitor counter-screen. hit rate 0.76% among 410,000. AID 588856. Potency, µM (highest dose often 46.1 µM), for the others: at the highest dose activity change, negative = cytotoxicity, hits mostly cytotoxic. HepG2 CAGA-GFP viability, ATP luminescence, 18 h
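HepG2 CAGA-GFP cells (1000/well, DMEM with 1% FBS) received compound, then TGF-beta at 500 pg/mL final, and were incubated 18 hours at 37 degrees C. Viability was read by CellTiter-Glo luminescence. Media-only wells were set as complete cell-killing and DMSO as no toxicity.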
Nrf2 inh: blocks Nrf2 signaling | A549 ARE-Fluc reporter, luciferase luminescence, 18-24 h | Potency, µM (highest dose often 46 µM), for the others: at the highest dose activity change, negative = inhibition, actives largely listed as inhibitors | hit rate 2.1% among 360,000; further: on the % scale 0 is the no-effect control and ±100 the full control effect; nearly all actives have a fitted effect of over 60% in size
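A549 ARE_Fluc cells, 5000/well, 5% FBS OPTI-MEM; compounds in dose-response, 18-24 h at 37 °C/5% CO2; CellTiter-Fluor viability read (Ex 405/Em 525), then BugLite luciferase luminescence = Nrf2 activity.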
ATXN2 expr inh: ATXN2 expression inhibition; HEK-293 ATXN2-luciferase reporter, luminescence, 24 h; Potency, µM (top dose mostly 57 µM), inactives show top-dose activity change, negative = inhibition, most hits filed as inhibitors; AID 1745845; hit rate 0.72% among 360,000; further: on the % scale 0 is the no-effect control and ±100 the full control effect; nearly all actives have a fitted effect of over 55% in size
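qHTS (up to 57 uM final) was run with 24 h compound exposure of reporter cells at 37 °C. Each well was multiplexed: SteadyGlo luminescence measured ATXN2-luciferase expression after a fluorogenic Gly-Phe-AFC viability readout (25 uM final).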
ATXN viability: viability counter-screen for ATXN expression inhibitors | S2 cells (HEK-293 line with an ATXN2-luciferase reporter) viability, CellTiter-Fluor protease fluorescence, 24 h | Potency, µM (top dose mostly 56.7 µM), actives largely listed as cytotoxic | hit rate 0.49% among 400,000; further: nearly all actives have a fitted effect of over 40% in size
TGFb SMAD3 inh: blocks TGF-b signaling | HepG2 CAGA-GFP TGF-b/SMAD3 reporter, GFP fluorescence, 18 h; TGF-beta stimulated, 500 pg/mL final | Potency, µM (series often up to 46.1 µM), without a hit: top-dose activity, negative = inhibition, hits mostly inhibitors | hit rate 1.2% among 410,000 | AID 588855; further: on the % scale 0 is the no-effect control and ±100 the full control effect; nearly all actives have a fitted effect of over 65% in size
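HEPG2 CAGA-GFP cells (1000/well, DMEM with 1% FBS) were pre-incubated 2 h at 37 degrees C, given compound by pin tool, then stimulated with TGF-beta at 500 pg/mL final for 18 h before per-cell GFP fluorescence imaging.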
A549 tox: A549 cytotoxicity, counter-screen for Nrf2 inhibitors | AID 504648 | Potency, µM (doses to about 46 µM), without a hit: at the top dose activity change, negative = cytotoxicity, actives largely listed as inhibitors | A549 ARE-Fluc cells, CellTiter-Fluor viability, 18-24 h | hit rate 0.16% among 390,000; further: on the % scale 0 is the no-effect control and ±100 the full control effect
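A549 ARE-Fluc cells in 5% FBS OPTI-MEM, 5000 cells/well, rested 2 h then exposed to compounds in concentration-response for 18-24 h at 37 °C. Viability by CellTiter-Fluor fluorescence (Ex 405/Em 525) after 30 min; luciferase luminescence (BugLite, 15 min, RT) read afterwards.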
TGFb confirm: confirmation of TGF-b signaling inhibitors in HepG2 reporter cells; shares compounds with TGFb SMAD3 inh; HepG2 CAGA-GFP TGF-b reporter, GFP fluorescence, 18 h; cells stimulated with TGF-beta, 500 pg/mL; Potency, µM (series often up to 46.1 µM), for inactives: top-dose activity, negative = inhibition, hits mostly inhibitors; hit rate 63% among 1,600; further: on the % scale 0 is the no-effect control and ±100 the full control effect; nearly all actives have a fitted effect of over 65% in size
HepG2 tox-2: HepG2 cytotoxicity, TGF-b inhibitor counterscreen; HepG2 CAGA-GFP viability, ATP luminescence, 18 h; cells stimulated with TGF-beta, 500 pg/mL; Potency, µM (doses to about 46.1 µM), inactives show at the top dose activity, negative = cytotoxicity, hits mostly inhibitors; hit rate 27% among 1,600; shares compounds with TGFb SMAD3 inh; further: on the % scale 0 is the no-effect control and ±100 the full control effect; nearly all actives have a fitted effect of over 70% in size
CCL64 TGFb inh: orthogonal confirmation of TGF-b inhibitors in CCL64 cells; shares compounds with TGFb SMAD3 inh; CCL64 CAGA-GFP reporter, TGF-b stimulated, GFP fluorescence, 18 h; Potency, µM (titrated, usually from 46.1 µM), inactives show at the top dose activity, negative = inhibition, usual class: inhibitors; hit rate 41% among 1,600; further: nearly all actives have a fitted effect of over 65% in size
COP TGFb inh: blocks TGF-b signaling in HepG2 COP reporter; shares compounds with TGFb SMAD3 inh; Potency, µM (top dose mostly 46.1 µM), for the others: at the highest dose activity, negative = inhibition, actives largely listed as inhibitors; HepG2 COP-GFP TGF-b reporter, GFP fluorescence, 18 h; cells stimulated by added recombinant TGF-beta; hit rate 3% among 1,600; further: nearly all actives have a fitted effect of over 70% in size
Starred values were filed as active, the others as inactive; i = inactive; ? = inconclusive; nt = no result given; ! = not confirmed by another sample; [ ] = remark or other dose. The call rests on the fitted dose curve; in most records, active means well fitted curve in the direction sought with a large enough effect; inconclusive means small, poorly fitted or top-dose-only effect, or another doubt; inactive means no such curve, though single readings can be large; an effect the other way counts as inactive or inconclusive. Potency means the concentration at half of the fitted maximal effect.

SMILES	HepG2 tox-1	Nrf2 inh	ATXN2 expr inh	ATXN viability	TGFb SMAD3 inh	A549 tox	TGFb confirm	HepG2 tox-2	CCL64 TGFb inh	COP TGFb inh
COc1cc(NC(=O)c2ccnc(N)c2)cc(C(=O)Nc2cccc(C(F)(F)F)c2)c1	1.0%	-9.3%	-10.5%	i	3.2%	-7.3%	nt	nt	nt	nt
CCc1nc2ccccc2c(C(=O)Oc2cccc3cccnc23)c1C	-21.3%	-17.3%	10.7%	i	0.0%	-7.2%	nt	nt	nt	nt
CCO[C@@H]1OC(C(=O)NCc2ccccc2)=C[C@H](c2ccc(C(F)(F)F)cc2)[C@H]1CCCO	-9.2%	13µM*	?	?	17.8µM*	16.4µM*	?	-28.2%	20.6µM*	32.5%
O=C(Nc1ccc(N2CCN(C(=O)c3ccco3)CC2)c(Cl)c1)c1cccnc1	2.7%	?	-12.5%	i	-1.3%	-1.1%	nt	nt	nt	nt
CCN(C(=O)CSc1nnc2c3ccccc3n(CC)c2n1)C1CCS(=O)(=O)C1 (centres undefined)	-5.1%	-16.0%	9.2%	i	0.0%	4.1%	nt	nt	nt	nt
C=CCNc1ncnc2c1[nH]c1ccc(C)cc12	-31.4%	?	0.0%	i	7.94µM*	?	?	-27.5%	?	-2.9%
C[C@@H]1CN([C@H](C)CO)C(=O)CCCn2cc(nn2)CO[C@H]1CN(C)S(=O)(=O)c1ccccc1	4.8%	nt	13.3%	i	8.1%	nt	nt	nt	nt	nt
Cc1[nH]c(=O)[nH]c(=O)c1S(=O)(=O)N1CCCC1	1.3%	nt	-3.8%	i	-6.4%	7.6%	nt	nt	nt	nt
O=C(NCC(=O)N1CCN(S(=O)(=O)c2ccc3c(c2)OCCO3)CC1)c1ccccc1F	-4.8%	-10.6%	-0.3%	i	1.0%	0.5%	nt	nt	nt	nt
COc1ccc2[nH]c3c(N4CCc5ccccc5C4)ncnc3c2c1	-52.3%	16.4µM*	?	?	7.08µM*	18.4µM*	?	23.1µM*	18.4µM*	?
Cc1cccc(CN2C(=O)NC(c3ccccc3)(c3ccccc3)C2=O)c1	-26.4%	?	?	i	22.4µM*	5.6%	?	?	?	59.5%
CC(=O)c1cn(CC(=O)Nc2c(C)cccc2C)c2ccccc12	-15.8%	9.2µM*	-17.4%	i	?	-11.1%	?	-10.1%	-2.6%	-0.8%
COC(=O)c1ccccc1-c1cc(C)cc2c1OC(CNC(=O)c1cc(C)n(C)n1)C2 (centres undefined)	nt	nt	nt	i	nt	nt	nt	nt	nt	nt
CCOC(=O)N1CCN(Cc2ccc(O)c3ncccc23)CC1	-48.3%	-0.6%	-25.0%	?	7.08µM*	-8.5%	?	?	5.8µM*	0.3%
Cc1noc(CN(C)c2ncnc3ccc(-c4ccc5c(c4)OCO5)cc23)n1	nt	9.8%	nt	nt	nt	4.0%	nt	nt	nt	nt
Cc1ccc(NS(=O)(=O)c2ccc(N3CCN(c4ccc(O)cc4)CC3)c([N+](=O)[O-])c2)c(C)c1	-4.4%	?	?	i	14.1µM*	-6.1%	11.6µM*	?	?	69.0%
N#C/C(=N\Nc1ccc(Cl)cc1)C(=O)c1ccsc1	-27.5%	16.4µM*	?	?	?	?	8.2µM*	7.31µM*	20.6µM*	15.0%
CC1(C(=O)NS(=O)(=O)c2ccccc2Cl)CCN1C(=O)COc1ccc(Cl)cc1 (centres undefined)	-23.6%	nt	-1.2%	i	-10.1%	nt	nt	nt	nt	nt
COc1ccc(C(NC(=O)C2CCN(CCOc3ccc(Cl)cc3Cl)CC2)c2cccs2)cc1 (centres undefined)	5.01µM*	nt	-23.7%	?	4.47µM*	nt	?	?	?	?
CCN1CCN(c2ncnc3c2cnn3-c2cc(Cl)ccc2C)CC1	0.3%	nt	-19.9%	?	11.5%	-14.6%	nt	nt	nt	nt
Cc1ccc(NC(=O)c2nc(S(=O)(=O)Cc3ccccc3C)ncc2Cl)cc1C	15.8µM*	-26.4%	?	?	7.08µM*	-23.4%	3.26µM*	10.3µM*	3.66µM*	?
COc1ccc(C)cc1NC(=O)c1ccccc1NS(=O)(=O)c1ccc(Cl)s1	-52.9%	?	nt	i	5.01µM*	-21.8%	11.6µM*	?	6.51µM*	45.2%
CCOc1ccccc1OCC(=O)Nc1nc2ccccc2[nH]1	-16.9%	-0.1%	1.8%	i	0.0%	3.0%	nt	nt	nt	nt
CCc1ccc(CNC(=O)c2ccc(-n3c(C)cc4c3CCC(C)C4)cc2)cc1 (centres undefined)	-31.1%	-7.6%	-9.1%	?	0.7%	10.3%	nt	nt	nt	nt
Clc1ccc2c(SCC3CO3)c3ccccc3nc2c1 (centres undefined)	-49.3%	-17.7%	?	nt	7.94µM*	-3.2%	16.4µM*	18.4µM*	20.6µM*	16.4µM*
CC(C)C[C@H]1CN([C@@H](Cc2ccc(O)cc2)CN2CCC[C@@H]2CN2C(=S)NC[C@@H]2Cc2ccccc2)C(=S)N1CC1CCCCCC1	-4.9%	nt	?	?	10µM*	nt	?	-8.7%	?	28.3%
Cc1nn(-c2cccc(Cl)c2)c2nc(-c3cccnc3)cc(C(F)(F)F)c12	-14.7%	20.1%	nt	nt	-16.6%	1.4%	nt	nt	nt	nt
Oc1ccc(C[C@H]2CNC(=S)N2CC2CCCN2C[C@H](Cc2ccc(O)cc2)N2C[C@H](Cc3ccc(O)cc3)N(CC3CCCCCC3)C2=S)cc1 (some centres undefined)	-10.5%	?	20µM*	?	7.94µM*	-13.1%	16.4µM*	?	3.26µM*	13.3%
